# Values without a mark were called inactive.
# System: Vero E6 infected with SARS-CoV-2
# Assay: inhibition of SARS-CoV-2 cytopathic effect; higher = more antiviral protection, active = above 15
# Conditions: 48 h
SMILES,inhibition of SARS-CoV-2 cytopathic effect (1 nM) [%],inhibition of SARS-CoV-2 cytopathic effect (8.33 nM) [%],inhibition of SARS-CoV-2 cytopathic effect (100 nM),inhibition of SARS-CoV-2 cytopathic effect (833.33 nM) [%],inhibition of SARS-CoV-2 cytopathic effect (10000 nM)
C[C@@H]1O[C@@H](O[C@H]2[C@H](Oc3cc(O)c4c(c3)O[C@H](c3ccc(O)cc3)CC4=O)O[C@H](CO)[C@@H](O)[C@@H]2O)[C@H](O)[C@H](O)[C@H]1O [Naringin (Naringoside)],-3.68,-1.36,-3.02%,-1.1,1.71%
COC(=O)Nc1ccc2[nH]cc(CCNC(C)=O)c2c1,-2.08,-0.32,-1.52%,-7.74,-1.85%
NC1CCN(c2cccc(Cl)n2)CC1,0.72,-1.55,-4.6%,-0.29,-3.39%
CC(=O)NC[C@H]1CN(c2ccc(N3CCN(C(=O)CO)CC3)c(F)c2)C(=O)O1 [eperezolid],-1.15,-0.41,-0.04%,0.64,0.19%
Fc1ccc2c(CCNCc3cccc(OCC(F)(F)C(F)F)c3)c[nH]c2c1 [idalopirdine],2.26,0.96,0.82%,-0.82,-3.37%
COc1ccc(O)cc1 [mequinol],2.15,-1.51,2.67%,1.18,2.53%
OC[C@H]1O[C@@H](n2cnc3c(N[C@H]4CCC[C@@H]4O)ncnc32)[C@H](O)[C@@H]1O,4.79,4.09,3.63%,-0.63,0.91%
Cc1cccc(C)c1OCC(=O)N[C@@H](Cc1ccccc1)[C@@H](O)C[C@H](Cc1ccccc1)NC(=O)[C@H](C(C)C)N1CCCNC1=O [Lopinavir],0.81,-0.07,0.62%,-0.42,6.72%
O=C(O)c1ccc2nc(-c3cc(Cl)cc(Cl)c3)oc2c1 [tafamidis-meglumine],-0.14,-0.38,-1.04%,1.34,0.08%
O=C(CCCCC(=O)Nc1c(I)cc(I)c(C(=O)O)c1I)Nc1c(I)cc(I)c(C(=O)O)c1I [iodipamide],-2.81,-3.21,-1.82%,-3.34,0.05%
Nc1c2ccccc2nc2ccccc12 [9-aminoacridine],-6.32,1.57,-3.73%,0.13,-28.3%
COc1ccc(C2(CNC(=O)c3ccc(NC(=O)c4ccco4)cc3)CCOCC2)cc1,1.26,1.21,-2.16%,-1.65,-2.44%
C[C@H]1CC[C@H](n2c3cnccc3c3cnc(Nc4ccc5c(n4)CCN(C(=O)CO)C5)nc32)CC1,-2.38,-0.1,-1.1%,-0.44,-5.03%
Cc1c(-c2ccc(O)cc2)n(Cc2ccc(OCCN3CCCCCC3)cc2)c2ccc(O)cc12 [bazedoxifene],-2,-3.97,-2.44%,-5.76,48.9% (active)
CC1(N2CCC(n3c([C@@H]4CCCNC4)nc4ccccc43)CC2)CCCCCCC1,0.07,0.4,-0.65%,-3.36,83.5% (active)
O=C(O)CCCN1CCC(O[C@@H](c2ccc(Cl)cc2)c2ccccn2)CC1 [bepotastine],-0.92,2.31,0.31%,2.01,-0.07%
Nc1ncnc2c1ncn2[C@@H]1O[C@H](COP(=O)(O)OP(=O)(O)OP(=O)(O)OP(=O)(O)OC[C@H]2O[C@@H](n3cnc4c(N)ncnc43)[C@H](O)[C@@H]2O)[C@@H](O)[C@H]1O [diadenosine-tetraphosphate],1.69,0.56,0.34%,1.06,-1.97%
O=c1[nH]cnc2nc[nH]c12 [hypoxanthine],4.22,2.78,1.76%,0.21,2.46%

SMILES,inhibition of SARS-CoV-2 cytopathic effect (1 nM) [%],inhibition of SARS-CoV-2 cytopathic effect (8.33 nM) [%],inhibition of SARS-CoV-2 cytopathic effect (100 nM),inhibition of SARS-CoV-2 cytopathic effect (833.33 nM) [%],inhibition of SARS-CoV-2 cytopathic effect (10000 nM)
CC(C)(C)c1cc(C(=O)/C(C#N)=N/Nc2cccc(Cl)c2)no1,1.62,-1.2,-0.43%,2.18,11.6%
OC[C@@H](O)[C@@H](O)CO [erythritol],-0.84,-2.36,-2.74%,0.56,0.5%
C=CCN(C)CCCCCCOc1ccc(C(=O)c2ccc(Br)cc2)c(F)c1,0.63,1.12,2.12%,0.47,13.8%
COC(=O)[C@@]12OC[C@]34[C@H]([C@@H](O)[C@@H]1O)[C@@]1(C)CC(=O)C(O)=C(C)[C@@H]1C[C@H]3OC(=O)[C@H](OC(=O)/C=C(\C)C(C)C)[C@@H]24 [bruceantin],1.48,1.92,26.8% (active),4.61,-16.1%
O=C(c1ccc(-c2ccc(Cl)cc2)o1)N(Cc1ccccn1)c1ccc(N2CCNCC2)cc1,-2.64,1.12,-0.23%,-1.66,43.8% (active)
C#C[C@]1(OC(C)=O)CC[C@H]2[C@@H]3CCC4=CC(=NO)CC[C@@H]4[C@H]3CC[C@@]21CC (mixture of isomers) [norgestimate],-3.21,0.96,1.62%,-2.37,-3.22%
CC12CCC(C(Br)C1=O)C2(C)C (stereo not given) [3-bromocamphor],-1.02,0.99,-0.16%,1.85,0.04%
CC(C)CCC[C@@H](C)[C@H]1CC[C@H]2[C@@H]3CCC4=CC(=NO)CC[C@]4(C)[C@H]3CC[C@]12C [olesoxime],-0.01,0.28,-0.33%,-0.32,3.9%
CCC[C@@H](NC(=O)N1C(=O)C(CC)(CC)[C@@H]1Oc1ccc(C(=O)N2CCN(C)CC2)cc1)c1ccc2c(c1)OCO2,1.03,1.44,-0.09%,1.96,-6.67%
CN1CCN(C(=O)C2C(C(=O)O)[C@H]3CC[C@@H]2O3)CC1 (stereo not given in full),-1.86,0.2,0.49%,0.2,-0.43%
CCN1CCC[C@H]1CNC(=O)c1c(O)c(Cl)cc(Cl)c1OC [raclopride],-5.41,-4.22,-1.29%,-2.68,-0.07%
C[C@@H]1CN(c2c(F)c(N)c3c(=O)c(C(=O)O)cn(C4CC4)c3c2F)C[C@H](C)N1 [sparfloxacin],2.08,2.09,0.77%,-1.72,-2.31%
C[C@H]1O[C@@H](O[C@H]2CC[C@@]3(C)[C@H](CC[C@@H]4[C@@H]3C[C@@H](O)[C@]3(C)[C@@H](C5=CC(=O)OC5)CC[C@]43O)C2)C[C@H](O)[C@@H]1O[C@H]1C[C@H](O)[C@H](O[C@H]2C[C@H](O)[C@H](O[C@@H]3O[C@H](CO)[C@@H](O)[C@H](O)[C@H]3O)[C@@H](C)O2)[C@@H](C)O1 [deslanoside],-1.34,-4.74,-14.1%,-18.9,-20.6%
COc1c(C)cnc(Cn2cnc3c(Cl)nc(N)nc32)c1C,-0.38,2.24,0.07%,3.31,6.01%
COc1cc(OCc2cccc(-c3ccccc3)c2C)cc(OC)c1CN1CCCC[C@H]1C(=O)O [PD1-PDL-inhibitor-1],-2.92,1.37,5.72%,0.14,0.4%
C[C@]12C[C@H](O)[C@H]3[C@@H](CCC4=CC(=O)CC[C@@]43C)[C@@H]1CC[C@@H]2C(=O)CO [corticosterone],-1.19,-0.88,0.56%,-0.38,0.43%
CC1CCN(CCCC(=O)c2ccc(F)cc2)CC1 [melperone],1.03,-0.88,-1.43%,0.99,2.13%
Cc1cn(C[C@H](N)C(=O)O)c(=O)n(Cc2ccsc2C(=O)O)c1=O,1.18,1.91,-1.21%,0.03,2.18%
